Compound activity from PubChem BioAssay.
CYP2C19 inh: inhibitors of human CYP2C19 | CYP2C19 Supersomes, luciferin-H EGE luminescence, 30 min | inhibition, % at 5 µM | actives 21% (n = 96,000) | AID 778;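 active means CYP2C19 inhibition above a set limit at 5 µM in the primary screen, cut at about 50% in these data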;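 further: plate controls were negative control wells for no effect and 2.5 mM tranylcypromine positive control for full effect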
Target sequence (P33261 whole entry, looked up): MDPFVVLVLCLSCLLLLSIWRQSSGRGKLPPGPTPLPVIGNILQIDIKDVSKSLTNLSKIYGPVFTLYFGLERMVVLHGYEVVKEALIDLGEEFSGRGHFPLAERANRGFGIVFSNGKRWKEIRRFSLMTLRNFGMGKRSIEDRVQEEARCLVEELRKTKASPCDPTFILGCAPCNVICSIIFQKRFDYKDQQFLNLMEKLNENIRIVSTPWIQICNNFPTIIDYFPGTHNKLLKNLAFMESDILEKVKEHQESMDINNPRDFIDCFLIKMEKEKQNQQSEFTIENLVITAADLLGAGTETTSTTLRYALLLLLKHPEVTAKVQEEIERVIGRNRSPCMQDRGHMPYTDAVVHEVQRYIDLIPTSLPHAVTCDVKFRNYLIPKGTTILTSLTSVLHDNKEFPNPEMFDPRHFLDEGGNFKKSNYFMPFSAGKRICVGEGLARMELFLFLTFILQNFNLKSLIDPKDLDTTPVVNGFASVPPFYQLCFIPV
CYP2C19 act: increases human CYP2C19 enzyme activity | recombinant CYP2C19, luciferin-H EGE luminescence; hits give high values; 0 = fully inhibited enzyme, 1 = untreated enzyme | activation factor at 5 µM | 96,000 tested, under 10 active | AID 1025;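 active means activation factor of at least 2 at 5 µM in the primary screen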;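 further: 0 = wells with 2.5 mM tranylcypromine and 1 = vehicle-only wells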
CYP2C9 inh: inhibitors of human CYP2C9; CYP2C9 Supersomes, luciferin-H conversion, luminescence; inhibition, % at 5 µM; actives 20% (n = 96,000);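 active means blocking of liver enzyme CYP2C9 beyond about 50% at 5 µM, limit read from the data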
Plk1 PBD FP: blocks phosphopeptide binding to human Plk1 polo box domain; Plk1 PBD phosphopeptide binding, fluorescence polarization; inhibition, %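 (tested at about 20 µM)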; P53350; actives 0.13% (n = 97,000); in the data active means inhibition above about 34%, passing the limit was not always enough
PLK1 inh: inhibitors of human PLK1 kinase. P53350. recombinant PLK1 kinase, TR-FRET peptide phosphorylation. inhibition, % at 10 µM. actives 0.53% (n = 97,000);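 active means inhibition of 50% or more in the single-concentration screen; inactive means inhibition below 50%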;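 further: 0% = DMSO max control and 100% = H-89 dihydrochloride min control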
CYP2C9 activ: activators of human CYP2C9 | P11712 | recombinant CYP2C9, luciferin-H conversion, luminescence; hits give high values; factor 1 = untreated enzyme, 0 = blocked | activation factor at 5 µM | actives 1.4% (n = 96,000) | AID 1024;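 active means activation factor of 2 or more for CYP2C9 at a 5 µM dose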;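 further: 0 = sulfaphenazole-blocked wells and 1 = vehicle-only wells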
Active calls of the source: *; x = not tested or not shown. Hits are enriched below; roughly 28% of the tested compounds scored in any of these assays.

SMILES | CYP2C19 inh | CYP2C19 act | CYP2C9 inh | Plk1 PBD FP | PLK1 inh | CYP2C9 activ
CCOc1ccc(CCNC(=O)C2CCCN(c3nn4c(=O)cc(C)nc4s3)C2)cc1 (stereo not drawn) | 22 | 0.8 | 63* | x | x | 0.4
CCn1c(NCc2ccco2)nc2c1c(=O)n(C)c(=O)n2C | x | x | x | -29 | -4 | x
O=[N+]([O-])c1ccc(N2CCOCC2)cc1NCc1ccccc1 | 41 | 0.6 | 33 | 5 | 1 | 0.7
Oc1ccc(-c2nnc(-c3ccc(O)cc3)nn2)cc1 | -6 | 1.1 | -90 | -16 | -15 | 1.9
O=C(Nc1ccc2c(c1)OCCO2)C1CCN(C(=O)c2ccc(Br)cc2)CC1 | 48 | 0.5 | 85* | -13 | -6 | 0.2
Cc1ccc(C2(C)NC(=O)N(CC(=O)Nc3ccc4c(c3)OCO4)C2=O)cc1 (stereo not drawn) | 36 | 0.6 | 82* | x | x | 0.2
COc1ccc(C(=O)Nc2ccncc2)cc1OC | 57* | 0.4 | 48 | x | x | 0.5
CCCCNC(=O)c1onc(CSc2ccc(C(C)C)cc2)c1C(=O)O | 28 | 0.7 | 94* | 2 | -3 | 0.1
C=CCOC(=O)C(C#N)c1nc2ccccc2nc1N1CCN(Cc2ccc3c(c2)OCO3)CC1 (stereo not drawn) | 26 | 0.7 | 57* | x | x | 0.4
Cc1nnc(SCC(=O)NCc2ccccc2)[nH]c1=O | 11 | 0.9 | 22 | 25 | -6 | 0.8
CCCCNC(=O)CCNS(=O)(=O)c1ccc(C)cc1 | 18 | 0.8 | -161 | 18 | 1 | 2.6*
Cc1[nH]nc(SCC(=O)N2CCC(C)CC2)c1[N+](=O)[O-] | 48 | 0.5 | 20 | -4 | -4 | 0.8
CCC1=C/C(=C/N(C)c2ccccc2)C(=O)S1 | 9 | 0.9 | 13 | 2 | -10 | 0.9
Cc1cc(Cl)ccc1Oc1nc(-c2ccc(F)cc2)ccc1C#N | 12 | 0.9 | 9 | -24 | -16 | 0.9
CC(C)(C)SCCNC(=O)CN(c1ccc(F)c(Cl)c1)S(C)(=O)=O | -5 | 1.1 | 9 | -17 | -7 | 0.9
Cc1csc2ncc(C(=O)NCCc3ccccc3)c(=O)n12 | 54* | 0.5 | -17 | 26 | -4 | 1.2
CC(C(=O)OCC(=O)Nc1ccc(S(=O)(=O)N2CCCCC2)cc1)N1C(=O)c2ccccc2C1=O (stereo not drawn) | 22 | 0.8 | 92* | -4 | -8 | 0.1
CC(=O)c1c(C)oc2ccc(O)c(CN3CCOCC3)c12 | 20 | 0.8 | 0 | -41 | -3 | 1
CCOC(=O)c1c(NC(=O)CC)sc(C(=O)N2CCCCC2)c1C | 75* | 0.3 | 57* | 12 | -1 | 0.4
CC(NCc1ccc(N(C)C)cc1)C1CC2CCC1C2 (stereo not drawn) | 86* | 0.1 | 7 | -2 | -33 | 0.9
COc1ccc(C(=O)N(Cc2nc(-c3ccc(C)cc3)no2)C2CCCCC2)cc1OC | 82* | 0.2 | 81* | 2 | -2 | 0.2
CN(CC(=O)N1CCN(c2ccccn2)CC1)S(=O)(=O)c1ccc2ccccc2c1 | 26 | 0.7 | -172 | -1 | -12 | 2.7*
C/C=C/Cn1c(SCc2ccc(Cl)cc2)nc2c1c(=O)[nH]c(=O)n2C | 48 | 0.5 | 58* | -6 | -1 | 0.4
CN=C1CC(SC)=C1c1ccc(C)cc1 | x | x | x | 5 | -8 | x
COc1cc2c(cc1OC)CN(CC(=O)Nc1ccc3c(c1)OCO3)CC2 | 16 | 0.8 | 40 | -8 | -14 | 0.6
SMILES | CYP2C19 inh | CYP2C19 act | CYP2C9 inh | Plk1 PBD FP | PLK1 inh | CYP2C9 activ
CSc1ccc(NC(=O)NCCN2CCc3ccccc3C2)cc1 | 34 | 0.7 | 15 | 1 | -8 | 0.8
C#CCOc1nc(OCC#C)nc(OCC#C)n1 | 89* | 0.1 | 40 | 8 | -6 | 0.6
O=c1c2[nH]c3ccccc3c2ncn1CCCn1ccnc1 | 30 | 0.7 | 72* | -9 | 6 | 0.3
COCCCn1c(=NC(=O)c2ccncc2)c(C#N)cc2c(=O)n3cccc(C)c3nc21 | 70* | 0.3 | 81* | x | x | 0.2
Cn1c(SCc2nc3ccccc3[nH]2)nnc1-c1cccnc1 | 13 | 0.9 | -4 | 7 | 14 | 1
Nc1sc2c(c1C(=O)NC1CCS(=O)(=O)C1)CCC2 (stereo not drawn) | 5 | 1 | 36 | -4 | -6 | 0.6
CCOc1ccc2[nH]c(=O)c(CN(CCN3CCOCC3)Cc3nnnn3C(C)(C)CC)cc2c1 | 11 | 0.9 | 13 | 24 | -8 | 0.9
Cc1nc(SCC(=O)NCCc2ccccc2)nc(C)c1C | 80* | 0.2 | -7 | 10 | 6 | 1.1
O=C(C1CCC1)N1CCc2cc(S(=O)(=O)N3CCN(c4ccccn4)CC3)ccc21 | 0 | 1 | 40 | x | x | 0.6
C=CCN1C(=O)C(Cc2ccc(OC)cc2)S/C1=N/N=C/c1ccco1 (stereo not drawn) | 78* | 0.2 | 11 | -12 | -5 | 0.9
CCn1c2ccccc2c2nnc(SCC(=O)Nc3ccc4c(c3)OCO4)nc21 | -1 | 1 | 18 | 8 | -12 | 0.8
c1ccc(N=P(c2nc3ccccc3o2)(N2CCOCC2)N2CCOCC2)cc1 | -6 | 1.1 | -12 | 10 | -6 | 1.1
Cc1ccccc1CS(=O)(=O)Cc1ccc(C(=O)NCc2cccnc2)o1 | 78* | 0.2 | 42 | 17 | 0 | 0.6
COc1ccc(C2(CNC(C)=O)CCOCC2)cc1OC | -6 | 1.1 | -8 | 12 | 62* | 1.1
CCOC(=O)c1[nH]c2cc(OC)c(OC)cc2c1NC(=O)CN1CCN(C)CC1 | 2 | 1 | 36 | -2 | -16 | 0.6
CCOC(=O)N1CCC(Nc2ncnc3c2cnn3-c2ccc(Cl)cc2)CC1 | 11 | 0.9 | 6 | -4 | 2 | 0.9
O=C1c2ccccc2C(=O)N1Cc1nc2ccccc2o1 | 64* | 0.4 | -16 | -3 | -6 | 1.2
Cc1ccc(S(=O)(=O)N(C)CC(=O)Nc2ccncc2)cc1 | 100* | 0 | 63* | 3 | -2 | 0.4
Cc1c(C(=O)NCc2ccccn2)sc2nc(-c3ccc(F)cc3)cn12 | -2 | 1 | 63* | 0 | -6 | 0.4
Cc1nc2ccccn2c1/C(O)=C1\C(=O)C(=O)N(CCN(C)C)C1c1cccnc1 (stereo not drawn) | -4 | 1 | -3 | -4 | -8 | 1
Cc1nc2ccccc2c(=O)n1NCc1cc(Br)cs1 | 42 | 0.6 | 19 | 29 | -17 | 0.8
